# Data published in PubChem BioAssay (NCI).
# Values joined by “and” are separate entries in the source; they are usually repeats but may differ in a detail not shown here. Identical values can stand only once. This is part of a sample that, as a whole, favours compounds with a hit. Of some 83,000 tested, about 20% had one in any assay.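 Note: values are percent growth. 100 is the growth of untreated cells, values between 100 and 0 indicate rising inhibition; between -100 and 0 indicates cell death.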 Values without a mark were called inactive. Active and inactive are the calls of the source. How the source made its calls: active means growth percent below 10; inactive means the rest.
# Test system: MDA-MB-468 breast
# Experiment: NCI-60 one-dose screen, 48 h (100 = growth as untreated, 0 = no growth, -100 = all killed)
# Conditions: 10 µM unless noted
row,SMILES,growth
1,O=C(/C=C/c1ccc([N+](=O)[O-])cc1)c1ccccc1,110%
2,COC(=O)c1ccc2c(C(=Nc3ccc(N(C)C(=O)CN4CCN(C)CC4)cc3)c3ccccc3)c(O)[nH]c2c1,91%
3,Nc1nc(-c2cnccn2)nn1-c1nc2ccccc2s1,102%
4,O=C1Nc2ccc(Br)cc2/C1=N\N=C/c1cn(Cc2ccccc2)c2ccccc12,-43% (active)
5,COc1cc(OC)cc(-c2n/c(=C\c3c(O)[nH]c4ccc(OC)cc34)cc3c2=Nc2ccccc2-3)c1,88.4%
6,O=C1CCC23OC(c4ccccc4N12)C(O)C(O)C3O (centres undefined),114%
7,Cc1cc2nc3[nH]c4ccccc4c3nc2cc1C,97.5%
8,O=C(O)c1cn(C2CC2)c2cc(N3CCN(Cc4nnc(Nc5ccccc5)o4)CC3)c(F)cc2c1=O,114%
9,O=S(=O)(NCCNc1cc(-c2cn(-c3ccccc3)nc2-c2cccc(O)c2)ccn1)c1ccc(Cl)cc1,-24.6% (active)
10,O=C(Nc1ncc(Cc2cc(Cl)ccc2Cl)s1)c1cccs1,18%
11,CCC1=CC2CN(C1)Cc1c([nH]c3ccccc13)[C@@](C(=O)OC)(c1cc3c(cc1OC)N(C)[C@H]1[C@@](O)(C(=O)OC)[C@H](OC(C)=O)[C@]4(CC)C=CCN5CC[C@]31[C@@H]54)C2 (some centres undefined),44.4%
12,c1ccc2[nH]c(SSc3nc4ncncc4[nH]3)nc2c1,11.3%
13,COC(=O)/C(CCC=C(C)C)=C1\[C@@H](OC(C)=O)C[C@@]2(C)[C@H]1C[C@@H](O)[C@H]1[C@@]3(C)CC[C@H](NCc4ccccc4)[C@@H](C)[C@@H]3CC[C@@]12C,76.8%
14,COc1cccc(-c2ccc3c(c2)NC(=O)/C3=C\c2ccc[nH]2)c1,3.08% (active)
15,O=C1Nc2ccccc2Oc2ccc(S(=O)(=O)CC3CO3)cc21 (centres undefined),-5.7% (active)
16,c1ccc(-c2oc(-c3ccccc3)c(CN3CCCCC3)c2CN2CCCCC2)cc1,-35.9% (active)
17,OCc1cnccc1NCCCCOc1ccc(Oc2ccccc2)cc1,30.5%
18,CCCCNC(=O)Oc1ccc(/C(=C(/CC)Cc2ccccc2)c2ccc(OCCN3CCCCCC3)cc2)cc1,6.65% (active)
19,O=C(CCc1nnc2sc(COc3ccccc3)nn12)c1nc2ncccc2[nH]1,100%
20,N#CC1C(=O)c2ccccc2C1c1ccccc1 (centres undefined),94.3% and 119%

row,SMILES,growth
1,O=C(O)CCCc1cnc2c3sccc3nc(SCc3c(Cl)cccc3Cl)n12,60.9%
2,COc1ccc2c(c1)c(-c1nc(-c3c[nH]c4ncccc34)cs1)cn2C,-5.16% (active)
3,O=C1/C(=C/c2ccccc2[N+](=O)[O-])COc2ccc(O)cc21,-9.15% (active)
4,O=Nc1c(O)ccc2ccccc12.O=Nc1c(O)ccc2ccccc12.O=Nc1c([O-])ccc2ccccc12.[Fe+3],106%
5,CCCCCc1c(C)[nH]c(/C=C2\N=C(c3ccc[nH]3)C=C2Oc2ccc(OC)cc2)c1C,-54.8% [100 µM] (active)
6,CN(C)C(=S)SCN1C(=O)c2ccc([N+](=O)[O-])cc2S1(=O)=O,88.4%
7,O=C1CCCC2=C1C(c1c[nH]c3ccc(Br)cc13)Cc1cc(Br)ccc1N2 (centres undefined),-6.51% (active)
8,c1ccc(Nc2nc(-c3ccccn3)cs2)nc1,-14.6% (active)
9,COc1cccc2c1Cc1ccccc1-2,99%
10,CCc1cccc(Sc2cc(C(=O)N3Cc4ccc(OCCN(C)C)cc4C3)ccc2O)c1,30.6%
11,CC[C@]12CC(C(=O)OC)=C3Nc4ccccc4[C@@]34CCN(C14)[C@@H]1c3cc4c(cc3O[C@@H]1[C@H]2O)NC1=C(C(=O)OC)C[C@@]2(CC)C3N(CC[C@@]143)C[C@H]1O[C@H]12 (some centres undefined),-35.7% (active)
12,Fc1ccc(-c2cc3nc(C(Cl)Cl)nc(-c4ccc(F)cc4)n3n2)cc1,-63.6% (active)
13,CCNC(=O)Nc1ncccc1OCc1ccc(F)cc1,101%
14,Cc1ccccc1-n1nnc(C(=O)Nc2nc3ccc(F)cc3s2)c1C,32.8%
15,COc1ccc(/C=C(\C#N)C(=O)Nc2cccc(Nc3nc(SC)nc(-c4cccc([N+](=O)[O-])c4)c3C#N)c2)cc1OC,106%
16,Cc1ccc(C2=Nc3c(N)nc(N)nc3NC(c3cccc(Nc4ccnc5cc(C(F)(F)F)ccc45)c3)C2)cc1 (centres undefined),14.7%
17,O=C1Nc2ccccc2C12CC(c1ccc(Cl)cc1)=NN2 (centres undefined),110%
18,COc1cc(/C=C/C(=O)c2ccc(Cl)cc2)ccc1OS(=O)(=O)c1ccc(C)cc1,99.7%
19,CCCC[N+](CCCC)=c1ccc2nc3c(C)cc(N(CC)CC)cc3sc-2c1,-45.9% (active)
